From PubChem BioAssay
Compounds with a hit are over-represented: about 3.4% of the library has one in this group of screens.
TEAD-YAP block: TEAD-YAP interaction inhibition; hit rate 1.4% among 640,000; HEK-TIYL cells, TEAD-Gal4/YAP UAS-luciferase luminescence; AID 1259422; inhibition, % at 9.12 µM; in the data active = inhibition above about 32%;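 note: 0% = median of test compound wells and 100% = reference inhibitor wells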
FBW7 act: human FBW7 E3 ligase activation, primary screen | Q969H0 | AlphaScreen FBW7–phospho-cyclin E peptide binding, activator screen | normalized activity (activation), % at 26.1 µM | hit rate 0.13% among 650,000; in the data active = normalized activity above about 1.9%;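 note: purified mutant Fbw7 with reduced substrate affinity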
GPR151 activ: human GPR151 activation; Q8TDV0; PathHunter beta-arrestin GPR151 cells, luminescence; activation, % at 11.2 µM; hit rate 1% among 650,000; AID 1508602; in the data active = activation above about 4.9%;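 note: 0% = median of compound wells and 100% = cells with positive control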
Target sequence (Q8TDV0 whole entry, looked up): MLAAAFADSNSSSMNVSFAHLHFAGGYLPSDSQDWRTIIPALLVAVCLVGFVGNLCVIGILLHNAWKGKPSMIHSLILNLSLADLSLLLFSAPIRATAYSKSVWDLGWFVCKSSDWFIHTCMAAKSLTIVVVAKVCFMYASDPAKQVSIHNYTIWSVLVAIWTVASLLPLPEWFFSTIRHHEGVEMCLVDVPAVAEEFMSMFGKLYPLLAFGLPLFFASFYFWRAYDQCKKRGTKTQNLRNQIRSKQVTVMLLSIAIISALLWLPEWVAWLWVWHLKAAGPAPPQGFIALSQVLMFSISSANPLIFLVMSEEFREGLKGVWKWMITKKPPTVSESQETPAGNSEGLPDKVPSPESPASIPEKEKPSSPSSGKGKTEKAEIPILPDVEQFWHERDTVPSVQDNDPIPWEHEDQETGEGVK
MITF inh: inhibitors of human MITF | O75030 | AlphaScreen MITF homodimerization, bead proximity signal | inhibition, % at 2.6 µM | hit rate 0.91% among 650,000; in the data active = inhibition above about 50%;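 note: 0% = vehicle wells with protein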
Starred values were filed as active, the others as inactive.

SMILES	TEAD-YAP block	FBW7 act	GPR151 activ	MITF inh
CCOc1ccc(CN2CCN(Cc3ccc(SC)cc3)CC2)cc1	10	0	1	21
O=C(Nc1nc(CCC(=O)N2CCN(c3ccccc3F)CC2)cs1)NC1CCCCC1	5	0	3	5
CCOC(=O)c1cnc2c(C#N)cccc2c1NCc1ccccc1	1	0	-1	14
COc1ccc(Nc2nc(NCc3cccc(C(F)(F)F)c3)c3cc(OC)c(OC)cc3n2)cc1	17	0	2	8
COc1ccc(CCNc2nc(-c3ccc(OC)nc3)nc3nc[nH]c23)cc1	20	0	0	15
O=C1c2ccc3c4c(ccc(c24)C(=O)N1CCCCO)C(=O)N(CCCCO)C3=O	79*	-1	-1	35
S=C(NCCc1ccccc1)N/N=C/c1ccccn1	80*	0	-2	38
Cc1cc2nc(N3CCCN(Cc4ccc(CO)o4)CC3)nc(C)c2cc1C	-5	0	2	0
Cc1cc(Nc2ccc(N3CCOCC3)cc2)nc(N2CCc3ccccc3C2)n1	41*	0	2	19
O=[N+]([O-])c1ccc(Cc2nnc(-c3ccccc3Br)o2)cc1	32*	0	-2	1
COc1cccc(OCc2nc3cc(-c4cn[nH]c4C)ccc3c(=O)[nH]2)c1	56*	0	-1	26
O=C1C(=O)N(Cc2cccc3ccccc23)c2ccc([N+](=O)[O-])cc21	35*	0	-1	15
c1ccc2c(Nc3nccc(Nc4ccc(N5CCOCC5)cc4)n3)nccc2c1	62*	0	4	15
O=C(COc1ccc(Cl)cc1Cl)NCc1ccco1	-53	0	0	13
CC(=O)NC(c1ccccc1F)c1ccc2cccnc2c1O (stereo not given)	84*	0	-2	-11
CC(=O)Nc1ccc(N=Nc2ccc(O)cc2)cc1	56*	0	-2	7
c1ccc2c(-c3csc(NC4CCCC4)n3)c[nH]c2c1	-9	5.4*	0	1
COC(=O)c1cn(NC(=O)c2cc([N+](=O)[O-])ccc2F)c(=O)c2ccccc12	87*	0	0	-8
CCc1nnc(NC(=O)CSc2nnc(-c3ccncc3)n2-c2ccccc2C)s1	7	0	0	17
O=C(C1CC1)N1CCc2cc(Br)cc(S(=O)(=O)Nc3ccccc3F)c21	45*	0	-1	-7
CCCOc1ccc(C2NC(=O)NC(C)=C2C(=O)OC2CCCC2)cc1 (stereo not given)	56*	0	-1	-8
Oc1cccc2ccc(/C=C/c3ccc4c(c3)OCO4)nc12	80*	0	-5	6
COc1ccc(/C=N/NC(=O)c2cccnc2)cc1Cn1cnc([N+](=O)[O-])n1	45*	0	0	11
COc1ccc(N2C(=O)C(O)=C(C(C)=O)C2c2ccc(Br)cc2)cc1 (stereo not given)	-11	1	1	3
CN1CCN(c2ccc(-c3nc4ccc(C(=O)NCCO)cc4s3)cc2)CC1	67*	0	-1	-7
SMILES	TEAD-YAP block	FBW7 act	GPR151 activ	MITF inh
N#Cc1cc2cc3c(cc2nc1SCC(=O)NCC1CCCO1)OCCO3 (stereo not given)	55*	0	1	5
Cc1ccccc1/C=C1\SC(=Nc2ccccc2Cl)NC1=O	45*	0	0	-3
c1ccc2[nH]c(-c3cc(-c4cc(-c5nc6ccccc6[nH]5)c5ccccc5n4)nc4ccccc34)nc2c1	82*	0	-10	11
CCOc1ccc(N2CSC3=C(C#N)C(c4ccco4)CC(=O)N3C2)cc1 (stereo not given)	-11	0	1	69*
CCC1=Nc2cc(C(=O)NC)ccc2Sc2ccccc21	3	0	0	-15
CCOc1cccc2cc(C(=O)Nc3ccccc3F)c(=Nc3ccc(C(=O)O)cc3)oc12	-1	0	1	-5
CC(NC(=O)c1ccc([N+](=O)[O-])cc1Cl)c1ccc(F)cc1 (stereo not given)	5	0	0	1
COC(=O)C1C(O)=C(C(C)=NC(C)C)C(=O)CC1(C)C (stereo not given)	9	0	2	2
Cc1cnc(Nc2cccc(N(C)C)c2)nc1Nc1ccc2c(c1)OCO2	40*	0	1	23
